Measured values as given in PubChem BioAssay (NCI).
About 83,000 compounds went through this panel and 20% of them were active in at least one assay; those are over-represented in the sample as a whole.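 96-well plates, one dose, 48 hours. Percent growth reported; active if below 10.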 Unmarked numbers belong to inactive results. Activity calls are given as the source filed them.

What was measured:
Assay in all cases: NCI-60 one-dose screen, 48 h (100 = growth as untreated, 0 = no growth, -100 = all killed)
Conditions in all cases: 10 µM
[1] = system: BT-549 breast
[2] = system: MDA-MB-435 melanoma
[3] = system: SW-620 colon
[4] = system: MCF7 breast
[5] = system: HCT-116 colon
[6] = system: HCC-2998 colon
[7] = system: KM12 colon

Structure (SMILES)	growth [1]	growth [2]	growth [3]	growth [4]	growth [5]	growth [6]	growth [7]
CCCc1cn(CC(=O)Nc2nc3ccccc3s2)nn1	103%	105%	99.9%	100%	101%	116%	109%
CCOC(=O)c1cc(C(=O)c2cc(OC)cc(OC)c2)n2ncc3ccccc3c12	27.3%	4.07% (active)	8.21% (active)	15.9%	4.23% (active)	69.1%	25.9%
Fc1ccc(C(c2ccc(F)cc2)C(Cl)Cl)cc1	95.5%			98%	96.8%		
OCC1OC(n2cnc3c(NCc4ccco4)ncnc32)C(O)C1O (stereo not given)	-23% (active)	17.2%	18.8%	-13.1% (active)	1.81% (active)	23.7%	62.8%
CCn1cc(C(=O)O)c(=O)c2cc(F)c(N3CCNCC3)cc21	110%	107%	103%	107%	115%	110%	103%
Clc1ccc(Cc2ccncc2)cc1	99.9%	112%	105%	97.5%	101%	95.6%	102%
O=S(=O)(O)c1ccc(Cl)cc1		109%	101%	91.4%	98.4%	98.9%	99.2%
O=C(CCl)Oc1ccc(OC(=O)CCl)cc1	46.9%	85.3%	89.8%	77.9%	94.5%	109%	83.7%
IC(I)I	103%		102%	100%	106%	98%	104%
Nc1ccccc1NC(=O)c1ccc(CCCC(=O)Nc2ccc(C3CC3N)cc2)cc1 (stereo not given)	47.4%	18%	14.9%	17.7%	8.68% (active)	19.5%	45.2%
O=C(CCC(C(=O)c1ccccc1)c1ccccc1)c1ccccc1 (stereo not given)	54.5%	4.52% (active)	41.9%	72%	50.3%	76.6%	34.5%
O=C1/C(=C/c2ccc3c(c2)OCO3)SC(=S)N1C1c2ccccc2Oc2ccccc21	91.1%	96.5%	103%	91.6%	92.9%	80.1%	96.6%
CCCC1(CN2c3ccccc3Sc3ccc(Cl)cc32)CCN(CC)C1 (stereo not given)			-94.7% (active)	-93.7% (active)	-100% (active)	-49.5% (active)	-44.5% (active)
c1ccc(CCCCc2ccc3ccccc3n2)cc1	102%	108%	102%	108%	96%	92.9%	106%
CSc1nc2c(c(=O)n1C)CN(Cc1ccccc1)C(=O)CN2		60%	95.7%	89.6%	92.6%	85.4%	85.7%
COc1cccc(C2C(C#N)=C(N)Oc3cc(N)ccc32)c1 (stereo not given)	47.3%	-30.5% (active)	18.7%	12.1%	23.2%	39.1%	24.6%
Nc1nc(-c2ccc(Cl)cc2)cc(-c2cc3ccccc3oc2=O)n1			97.2%	79.8%	87.7%	126%	103%
CN(C)c1nc(N)c2nccnc2n1	104%	106%	99.2%	96%	104%		101%
COc1ccc(/C=c2\sc3n(c2=O)C(c2cc(OC)c(OC)c(OC)c2)C=C(c2ccc(OC)c(OC)c2)N=3)cc1OC (stereo not given)	88.5%	86.1%	109%	86.2%	89.4%	106%	95.8%
COc1ccc(-c2nn(-c3cccc(Cl)c3)cc2-c2cc(-c3cccs3)[nH]c(=S)n2)cc1	46.7%	33.5%	61.4%	34.1%	20.4%	37.4%	27.5%
COc1cc2cc(Oc3ccc(NC(=O)c4cc(C(F)(F)F)cc(C(F)(F)F)c4)cc3)c(C)nc2cc1OC	52.4%	49.1%	47.4%	29.5%	19.2%	73.9%	37.6%
C/C=C/CSC(C)(C)C(=O)NC		106%	104%	93.8%	91.2%	101%	102%
CCOC(=O)c1cc(C(=O)c2cc(OC)cc(OC)c2)n2nc(C)ccc12	48.7%	-16.2% (active)	17.8%	20.8%	25.2%	54.1%	29.4%
Cn1c2ccccc2c2c3[nH][nH]c(=O)c3c3c4ccccc4[nH]c3c21	20.5%	23.6%	20.7%	5.82% (active)	-52.8% (active)	26.5%	10.7%
